In PubChem BioAssay AID977607 (Broad Institute, 2014) one finds max activation data, which are given here for 54 molecules.

Structures are written as SMILES. About 460 (31%) of roughly 1,500 compounds were called active. Roughly 1% stayed inconclusive and do not appear here. These entries were drawn from the full list. Entries with a potency or affinity are not part of this list. Values without a mark were called inactive.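 How the source made its calls: active means curve reaches 40% activation over neutral controls at an AC40 no higher than the top valid tested concentration; inconclusive means no clear call, values can overlap the other calls; inactive means signal moving opposite to the expected increase, and the rest.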

This assay can be described thus: activators of glucose-dependent insulin secretion, dose response, cell-based, INS-1E, Gaussia luciferase, luminescence, cherry-pick, set 2 (AID 977607).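 Further: 0% = median of the plate neutral control wells.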 The conditions noted are these: INS-1E GLuc insulin secretion reporter, 2-3 h, stronger effect = higher value; at 35 µM, 100% = signal doubled over neutral wells unless noted.
For `O=C(NCc1ccccc1)C(c1ccncc1)n1c(=O)c(-c2ccccc2)nc2ccccc21` (centres undefined), the max activation was -12.6% [at 1.2 µM, 100% = signal doubled over neutral wells].

On to `O=C(OC1CCOC1=O)c1cc(-c2ccc(Cl)cc2)nc2ccccc12` (centres undefined), for which the max activation was 34.2% [at 3.8 µM, 100% = signal doubled over neutral wells].

For `COc1cc(C)c(C)cc1S(=O)(=O)N1CCCCC1c1cccnc1` (centres undefined), the max activation is 13% [at 1.2 µM, 100% = signal doubled over neutral wells].

Turning to `CCc1nc2ccc(C(=O)NCCCN(C)C)cn2c1N(C)Cc1ccc(OC)cc1`, the max activation was -28.3% [at 0.046 µM, 100% = signal doubled over neutral wells].

On to `COC(=O)C1=C(C)NC(=S)NC1c1cccc(OC)c1` (centres undefined), for which the max activation was -19.4% [at 0.046 µM, 100% = signal doubled over neutral wells].

With `CC1CN(S(=O)(=O)c2cc(C(=O)NC(C)c3cccnc3)ccc2Cl)CC(C)O1` (centres undefined), the max activation was -33%.

Regarding `O=C1c2[nH]nc(-c3ccccc3)c2C(c2ccccc2)N1c1ccccc1` (centres undefined), the max activation is -31.9%.

In the case of `COc1ccccc1CNC(=O)CCNS(=O)(=O)c1ccc2[nH]c(=O)oc2c1`, the max activation was -23% [at 0.015 µM, 100% = signal doubled over neutral wells].

For `COC(=O)c1cc(S(=O)(=O)NCC2CCN(Cc3cc(C)ccc3C)CC2)c[nH]1`, the max activation was -22.8% [at 11 µM, 100% = signal doubled over neutral wells].

`O=C(c1ccco1)N1CCN(C2CN(Cc3ccccc3)S(=O)(=O)C2)CC1` (centres undefined): the max activation is 13.2% [at 0.135 µM, 100% = signal doubled over neutral wells].

Take `Cn1cc(Br)c(C(=O)NNC(=O)c2ccccc2)n1`: the max activation was -8.88% [at 0.015 µM, 100% = signal doubled over neutral wells].

Take `Cc1[nH]n(-c2ccc(Br)cc2)c(=O)c1/C=N/NC(=O)c1ccccc1`: the max activation was -37.8%.

Take `O=C(Nc1cccnc1Cl)C1=NN(c2ccccc2)C(=O)CC1`: the max activation was -19.3% [at 0.42 µM, 100% = signal doubled over neutral wells].

`Cn1c(=O)[nH]c(=O)c2c1nc(N1CCCCC1)n2C/C=N/Nc1ccc(C(=O)O)cc1`: the max activation is 40.2% [at 0.0016 µM, 100% = signal doubled over neutral wells].

As for `C/C=C/Cn1c(N2CCCCCC2)nc2c1c(=O)[nH]c(=O)n2C`, the max activation is 53.5%.

Take `C[C@@H]1CC2=C(C(=O)OC(C)(C)O2)[C@H](c2ccc(Cl)cc2)O1`: the max activation is -23% [at 0.42 µM, 100% = signal doubled over neutral wells].

In the case of `Cc1nc2ccccc2c2oc(C(=O)N3CCCC(C)C3)cc12` (centres undefined), the max activation is -8.46% [at 11 µM, 100% = signal doubled over neutral wells].

On to `CCOC(=O)Cc1csc(NC(=O)c2ccc(OC)c(OC)c2)n1`, for which the max activation was 24.7%.

For the molecule `COc1ccc(CCNC(=O)Cc2ccc3c(c2)OCO3)cc1OC`, the max activation is -22.4% [at 0.42 µM, 100% = signal doubled over neutral wells].

On to `Cc1c(C(=O)N(C)CCc2cnn(C)c2)oc2c(F)cccc12`, for which the max activation is -14.1% [at 3.8 µM, 100% = signal doubled over neutral wells].

Regarding `CC(=O)Nc1ccc(S(=O)(=O)Nc2ccc3c(c2)n(C)c(=O)n3C)c(C)c1`, the max activation was -23.1%.

Regarding `CCCCn1c(=O)n(C)c(=O)c2c3c(sc21)COC(C)(C)C3`, the max activation was -17% [at 0.015 µM, 100% = signal doubled over neutral wells].

For the molecule `COc1ccc(C(=O)Nc2ccccc2C(=O)NCc2cccnc2)cc1OC`, the max activation was 42.3% [at 0.42 µM, 100% = signal doubled over neutral wells].

With `O=C(NCc1cccnc1)c1cccc(S(=O)(=O)NCc2ccccc2)c1`, the max activation is -24% [at 0.0016 µM, 100% = signal doubled over neutral wells].

Consider `c1ccc(CCN2CCN=C2Nc2ccccc2)cc1`, for which the max activation was -31.5% [at 0.42 µM, 100% = signal doubled over neutral wells].

In the case of `CN(C)C=NC(=O)c1ccc(N2CCN(c3ncc(C(F)(F)F)cc3Cl)CC2)cc1`, the max activation was -20.4% [at 11 µM, 100% = signal doubled over neutral wells].

For `CN(C)c1nc(=NCc2cccs2)ss1`, the max activation was -34.9% [at 11 µM, 100% = signal doubled over neutral wells].

Consider `CCCc1cc(=O)oc2cc(OCC(=O)NC3CCN(Cc4ccccc4)CC3)ccc12`, for which the max activation was -23.5%.

As to `CNC(=O)C1CC(=O)N(c2ccc(OCC(=O)Nc3ccccc3)cc2)C1` (centres undefined), the max activation is -14.9% [at 0.135 µM, 100% = signal doubled over neutral wells].

Turning to `COc1cc2[nH]c3c(Cl)ncnc3c2cc1OC`, the max activation was -29.3% [at 3.8 µM, 100% = signal doubled over neutral wells].

Take `O=C(CCc1nc2ccccc2c(=O)[nH]1)NNC(=O)c1cccc(Cl)c1`: the max activation is -14.7% [at 0.015 µM, 100% = signal doubled over neutral wells].

Take `CCCn1c(=O)c(C(=O)NCc2ccccc2)c(O)c2ccccc21`: the max activation was -28%.

For `COc1ccnc(N2CCN(c3cccc(C(F)(F)F)c3)CC2)c1C#N`, the max activation is 81.3%.

In the case of `CN(C)CCCN(C(=O)c1ccco1)c1nc2c(F)cccc2s1`, the max activation is -22.6% [at 0.015 µM, 100% = signal doubled over neutral wells].

For `CCOc1ccc2ccc(OCC)c(/C=N/n3cnnc3)c2c1`, the max activation is -33.7%.

As for `Cc1cc2cc(C#N)c(N3CCOCC3)nc2cc1Cl`, the max activation was -10.5% [at 0.015 µM, 100% = signal doubled over neutral wells].

Consider `O=C1CC(=O)Nc2cc(S(=O)(=O)NCc3cccs3)ccc2N1`, for which the max activation was -18.8% [at 0.0016 µM, 100% = signal doubled over neutral wells].

On to `COc1ccc(CCNc2ccncn2)cc1OC`, for which the max activation is -13.5% [at 0.0016 µM, 100% = signal doubled over neutral wells].

In the case of `COc1ccc(CCN=C(N)NS(=O)(=O)c2ccc(C)c(C)c2)cc1OC`, the max activation is 23.8% [at 0.0016 µM, 100% = signal doubled over neutral wells].

Regarding `COc1ccc(CCNS(=O)(=O)c2ccc(Cl)s2)cc1OC`, the max activation was 28.1%.

`COc1ccc(CCNC(=O)C(=O)NN=C2CCCCCCC2)cc1OC`: the max activation was -11.7% [at 0.005 µM, 100% = signal doubled over neutral wells].

As for `COc1ccc(CCN(C)C(=O)CCNS(=O)(=O)c2ccccc2C(F)(F)F)cc1OC`, the max activation was -10.8% [at 0.135 µM, 100% = signal doubled over neutral wells].

Regarding `CCOC(=O)c1c(S(=O)(=O)NCCc2ccc(OC)c(OC)c2)c(C)n(C)c1C`, the max activation is -18.5% [at 0.135 µM, 100% = signal doubled over neutral wells].

In the case of `Cc1ccc(NC(=O)[C@@H](Cc2ccccc2)NC(=O)[C@H]2O[C@@H](n3ccc(=O)[nH]c3=O)[C@H](O)[C@@H]2O)cc1C`, the max activation is -17.1% [at 0.015 µM, 100% = signal doubled over neutral wells].

On to `COc1ccc(NC(=O)C2CCCN2S(=O)(=O)c2ccc3c(c2)CC(C)N3C(C)=O)cc1OC` (centres undefined), for which the max activation was -19.4% [at 0.005 µM, 100% = signal doubled over neutral wells].

In the case of `COc1cccc(NC(=O)CN(C)C(=O)Cn2[nH]c(=O)c3ccccc3c2=O)c1`, the max activation was -27.7% [at 1.2 µM, 100% = signal doubled over neutral wells].

With `COc1cc2c(cc1OC)C(CSc1ccccc1C(=O)O)=NC(C)(C)C2`, the max activation is 30.8%.

As to `O=C(NCC1(O)CCCCC1)C1CCC(=O)N(Cc2ccccc2F)C1` (centres undefined), the max activation was -16.4%.

For the molecule `CCOC(=O)c1sc(NC(C)=O)nc1-c1ccccc1`, the max activation is -16.3% [at 0.046 µM, 100% = signal doubled over neutral wells].

For the molecule `CN(C(=O)COC(=O)c1cccs1)c1ccccc1`, the max activation is -16.8% [at 0.0016 µM, 100% = signal doubled over neutral wells].

As to `O=C(Nc1cccnc1)c1cnn2c(C(F)F)cc(C3CC3)nc12`, the max activation is 30.2% [at 11 µM, 100% = signal doubled over neutral wells].

`Cc1cc(C(F)F)n2ncc(C(=O)NCc3ccc(F)cc3)c2n1`: the max activation is -18% [at 1.2 µM, 100% = signal doubled over neutral wells].

On to `COc1ccc(-c2cc(NC=O)c3ncc(-c4ccc(OC)c(OC)c4)n3c2)cc1`, for which the max activation was 90% [at 3.8 µM, 100% = signal doubled over neutral wells].

With `CC(=O)Nc1cc(-c2ccc(N3CCN(C)CC3)cc2)cn2c(-c3cccc(C(=O)N(C)C)c3)cnc12`, the max activation was -24% [at 0.046 µM, 100% = signal doubled over neutral wells].
